# Test results as given in ChEMBL document CHEMBL3988442, “University of Dundee, Small-Polar-MMV Screening Library” (2021).
# Target: T1, Aspartate--tRNA(Asp/Asn) ligase (Mycobacterium tuberculosis (strain ATCC 25618 / H37Rv)) (UniProt P9WFW3)
# T1 sequence (whole entry): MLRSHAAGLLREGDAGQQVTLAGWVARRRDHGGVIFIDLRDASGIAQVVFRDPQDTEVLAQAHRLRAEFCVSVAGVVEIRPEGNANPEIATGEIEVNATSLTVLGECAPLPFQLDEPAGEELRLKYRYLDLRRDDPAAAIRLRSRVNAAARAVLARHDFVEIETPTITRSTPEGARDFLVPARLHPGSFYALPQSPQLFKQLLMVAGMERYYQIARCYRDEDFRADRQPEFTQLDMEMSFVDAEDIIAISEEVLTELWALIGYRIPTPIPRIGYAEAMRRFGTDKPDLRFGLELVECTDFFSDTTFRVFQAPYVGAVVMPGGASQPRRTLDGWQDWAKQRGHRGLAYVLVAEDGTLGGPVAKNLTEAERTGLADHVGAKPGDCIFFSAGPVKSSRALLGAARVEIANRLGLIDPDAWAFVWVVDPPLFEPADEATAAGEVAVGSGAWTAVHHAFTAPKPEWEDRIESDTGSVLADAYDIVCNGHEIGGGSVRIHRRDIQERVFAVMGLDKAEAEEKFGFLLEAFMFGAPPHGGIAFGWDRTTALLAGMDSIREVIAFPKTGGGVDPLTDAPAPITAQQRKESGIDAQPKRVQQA
# Assay: Assay for Asp RNA synthetase-1 from Mycobacterium tuberculosis
# Format: functional
# Design: scale not given: in the data most compounds retested in dose-response had high values
# Conditions: 30 µM
row,Structure (SMILES),Percent Effect [%]
1,CC(C)c1nc(C2CCCN2CC(=O)N2CCc3ccccc32)no1 (stereo not given),1.52
2,CN(Cc1cnn(C)c1)C(=O)NCc1nnc2n1CCC2,-10.2
3,Cc1ncc(CNC(=O)CCc2cccc(F)c2)c(C2CCCN2C)n1 (stereo not given),1.77
4,COc1ccc(CC(=O)N2CCCC2Cn2cccn2)cc1F (stereo not given),-0.871
5,Cc1nc(CCNC(=O)NC2CCN(c3ncccn3)CC2)cs1,-2.14
6,Cc1ncccc1O[C@H]1CCN(C(=O)c2cccs2)CC[C@@H]1O,4.9
7,CNS(=O)(=O)Cc1ccc(CNC(=O)c2cccc(C)n2)cc1,-1.85
8,Cc1cc(NC(=O)c2nc(N3CCCC3)ncc2Cl)nc(C(C)C)n1,2.49
9,CCN1CCN(C2CCN(Cc3nc4ccccc4o3)CC2)C1=O,12.7
10,CNC(=O)c1ccc(C2CN(C(=O)COC)CCO2)nc1 (stereo not given),5.69
11,Cc1cc(C)c(CNC(=O)N(C)CC2CCCCO2)c(=O)[nH]1 (stereo not given),2.7
12,O=C(c1ccc(F)cc1)N1C[C@@H]2OCCN(c3ncccn3)[C@@H]2C1,-0.874
13,CCn1ccnc1-c1nc2cc(S(=O)(=O)N3CCCC3)ccc2n1C,-4.2
14,Cc1nnc(N2CC[C@H]3C[C@H](C(=O)N4CCOCC4)O[C@H]3C2)s1,3.25
15,COCCC(=O)N1CCN(C)c2ncccc2C1,4.52
16,COc1ccc(C)cc1CSCCn1nc2ccccn2c1=O,-3.83
17,Cc1nc(Nc2ncccn2)cc(C2CCCN2C2CCOCC2)n1 (stereo not given),2.13
18,O=C(Nc1ccccc1)c1nn(C2CCS(=O)(=O)C2)c2c1CCCC2 (stereo not given),0.629
19,Cc1cc(NCc2cccnc2)n2nc(C)cc2n1,-2.06
20,Cc1nn(C)cc1CN1CCC(C2Nc3ccccc3S(=O)(=O)N2)CC1 (stereo not given),-0.223
